Measured values from the supplement of paper PMC10338343.
± gives the standard deviation.

System: MILI (PIWIL2) piRISC loaded with piRNA #1 (26 nt)
Assay: pre-steady-state target cleavage rate (min^-1); guide: piRNA #1 5'p-UGAGGUAGUAGGUUGUAUAGUAUCCA; MIWI and MILI are mouse PIWI proteins and EfPiwi is from a freshwater sponge; tags in brackets are library labels; higher = faster piRNA-guided slicing of the target
Conditions: auxiliary factor: 500 nM mouse GTSF1
Outline: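 At 33 °C in HEPES–potassium acetate buffer, a transcribed, DNA-blocked target RNA library […] was exposed for 0–8 or 0–960 min to 1 nM active affinity-purified piRISC carrying a single synthetic guide, with or without 500 nM GTSF1 partner protein. Uncleaved targets were sequenced and normalised to depth and to weakly complementary targets. With three trials pooled and k3 capped at 0.0001 min^-1, a burst-and-steady-state fit produced the pre-steady-state cleavage rate.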
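Also: 1 nM active piRISC with 0.1 nM target library at 33 °C single turnover.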

| Sequence | pre-steady-state target cleavage rate |
| --- | --- |
| GGAGACCAUACUUUACAAGCUACUACCUCA | 0.199 ± 0.017 |
| GGAGACCUAUGAAUACAUCCUACAACCUCA | 0.0119 ± 0.0025 |
| GGAGACCUUACUUUACAACCUACUACGUCA | 0.0613 ± 0.011 |
| GGAGACCUUACUAUACUUGCUACUACCUCA | 0.0548 ± 0.0062 |
| GGAGACCUAUGUAUACAACCUACUACCGCA | 0.085 ± 0.015 |
| GGAGACCUUACUAUACAUCCUACUAGCUCA | 0.2 ± 0.024 |
| GGAGACCUAUGUAUUCAACCUACUACCUGA | 0.0167 ± 0.0046 |
| GGAGACCUUACUAUACAACCGUACUACCUCA | 0.00868 ± 0.0053 |
| GGAGACCUAAGUAUAGAACCUACUACCUCA | 0.0747 ± 0.013 |
| GGAGACCAUACUUUUCAACCUACUACCUCA | 0.153 ± 0.015 |
| GGAGUGGAUACUUUACAACCUACUACGUCA | 0.0457 ± 0.0058 |
| GGAGACCUAUGAUUACUACCUACUAGCUCA | 0.0036 ± 0.0032 |
| GGAGACCUAUGUAUACAGCCUACUACCUCA | 0.0196 ± 0.0053 |
| GGAGACCUAACUAUACAACCUAUCUACCUCA | 0.11 ± 0.024 |
| GGAGACCAUACUAAACAAGCUACUACCUCA | 0.236 ± 0.018 |
| GGAGACCUAUGAAUACAAUCUACUACCUCA | 0.00544 ± 0.0022 |
| GGAGACCAUACUAUACUACCAACUACCUCA | 0.00547 ± 0.0022 |
| GGAGACGAUAUAUACAACCUACUACCUCA | 0.154 ± 0.011 |
| GGAGACCAUACUAUACAAGCAACUACCUCA | 0.00864 ± 0.003 |
| GGAGACCUAACUAUACUUGCUACUACCUCA | 0.0149 ± 0.0044 |
| GGAGACCUAUGUUUACAACCUAGUACCUCA | 0.00404 ± 0.0027 |
| GGAGACCUAUGAUUACAAGCUACUACCUGA | 0.0183 ± 0.0056 |
| GGAGACCUAUGUAUACAAUCUACUACCUCA | 0.0642 ± 0.011 |
| GGAGACCUAACUAUUCAACGUACUACCUCA | 0.0113 ± 0.0053 |

| Sequence | pre-steady-state target cleavage rate |
| --- | --- |
| GGAGCGGAUACUAUACAACCUACUACCUCA | 0.203 ± 0.013 |
| GGAGACCUUACUAUACAACCAACAACCUCA | 0.00353 ± 0.0022 |
| GGAGACCUAUCUAUAGAACCUACUACGUCA | 0.0269 ± 0.0089 |
| GGAGACCUAACUAUACAGCCUACUACCUCA | 0.0605 ± 0.018 |
| GGAGACCUAACUAUACAACCUACUAGCACA | 0.00779 ± 0.0065 |
| GGAGUGGAUACUAUAAACCUACUACCUCA | 0.0206 ± 0.0043 |
| GGAGACCUAAGUAUACAACCUACUUCCUCA | 0.0285 ± 0.0069 |
| GGAGACCUUACUAUACAACCUACAACCACA | 0.0494 ± 0.013 |
| GGAGACCUUAGUAUACAACCUACUACGUCA | 0.0155 ± 0.0047 |
| GGAGACCUAUGAUAUGAACCUACAACGUCA | < 0.0001 |
| GGAGACCAUUCUAUAGAACCUACUACCUCA | 0.116 ± 0.015 |
| GGAGACCUUACUAAACAACCUACUUCCUCA | 0.0656 ± 0.014 |
| GGAGACCUAUGAUUACAAGCUACUACCACA | 0.0854 ± 0.022 |
| GGAGACCUAUGUUUACAACGUACUACCUCA | 0.00618 ± 0.0026 |
| GGAGACCAUACUUAUCAACCUACUACCUCA | 0.102 ± 0.02 |
| GGAGACCUAUGAUUACAACCUACUACCACA | 0.00372 ± 0.0023 |
| GGAGACCUAUGUAAACAUCCUACUACCUCA | 0.0128 ± 0.0025 |
| GGAGACCUAUCUAUACAACCUACUACCUAA | 0.0733 ± 0.0096 |
| GGAGACCUAUCUAUACAACGUACUACCUGA | 0.00689 ± 0.0021 |
| GGAGACCUAUCUAUACAUCCUACUACGUCA | 0.0773 ± 0.017 |
| GGAGACCUAACUAUUCAACCUACUACGUCA | 0.0338 ± 0.011 |
| GGAGACCUAUGAUAUGAAGCUACUUCCUCA | < 0.0001 |
| GGAGACCUUACUAUAGAACGUACUACCUCA | 0.0109 ± 0.0021 |
| GGAGACCUAUCAAUACAACCAACUACCUCA | 0.00756 ± 0.0033 |

| Sequence | pre-steady-state target cleavage rate |
| --- | --- |
| GGAGACCUAUGUAUACAACCUACUACCUCC [g2:g19:cont:t1C] | 0.0539 ± 0.0077 |
| GGAGACCUAACUAUACAAGCUACAACCUCA | 0.182 ± 0.026 |
| GGAGACCUAACUAUACAACCUAGAACCUCA | 0.00531 ± 0.005 |
| GGAGACCUAUCUAUACAUCCUACAACCUCA | 0.165 ± 0.014 |
| GGAGACGUUACUAUACAACCUACUUCCUCA | 0.0496 ± 0.013 |
| GGAGACCUAUCUAUACAACUUACUACCUCA | 0.0156 ± 0.0023 |
| GGAGACCUAUGAUAUGUUGCUACUACCUAA | < 0.0001 |
| GGAGACCUAUGAUAUGUUCCUACACCUCA | < 0.0001 |
| GGAGACCUAUCUAUACAACCUACUACACUCA | 0.179 ± 0.022 |
| GGAGACCAUACUAUAGUUCCUACUACCUCA | 0.156 ± 0.019 |
| GGAGACCUUACUAUACAACCUACUGACCUCA | 0.107 ± 0.017 |
| GGAGACCUAUGUAUACAACCUGCUACCUCA | 0.0059 ± 0.0023 |
| GGAGUGGAUACUAAUGAACCUACUACCUCA | 0.0477 ± 0.0065 |
| GGAGACCUAUGAAAACAAGCUACUACCUCA | 0.00917 ± 0.0021 |
| GGAGACCAUACUAUACAACCUACUCCUCA | 0.0178 ± 0.0057 |
| GGAGACCUAUGUAUACAACCUACAUACCUCA | 0.043 ± 0.0061 |
| GGAGACCUAACUAUACAACCUACAAGCUCA | 0.0191 ± 0.011 |
| GGAGACCUAUGUAUACAACCUACAACGUCA | 0.00278 ± 0.0027 |
| GGAGACCUAUGAUUACAACCUAUCUACCUCA | 0.00755 ± 0.003 |
| GGAGAGGAUUCAAUACAACCUACUACCUCA | 0.132 ± 0.01 |
| GGAGACGAUACUAUACAACCUACUACCUCG [g2:g24:cont:t1G] | 0.183 ± 0.014 |
| GGAGAGGAUACUAUACUACCUACUACCUCA | 0.173 ± 0.011 |
| GGAGACCUAACUAUUCAACCUACAACCUCA | 0.129 ± 0.021 |
| GGAGACCUAUGAAUACUUCCUACUACCUCA | 0.00297 ± 0.0022 |

| Sequence | pre-steady-state target cleavage rate |
| --- | --- |
| GGAGACCUAUCUAUACAAUCUACUACCUCA | 0.093 ± 0.0085 |
| GGAGACCUAUCUAUACAACCUACUUACCUCA | 0.121 ± 0.015 |
| GGAGACCAUACUUUACAACGUACUACCUCA | 0.0198 ± 0.0034 |
| GGAGACCUAUGAUUUCAACCUACAACCUCA | 0.00341 ± 0.0021 |
| GGAGACCUAUGAUAUGUACCUAGUUCCUCA | < 0.0001 |
| GGAGACGAUACAAUAGAACCUACUACCUCA | 0.178 ± 0.014 |
| GGAGACCUAUGAUUCACAACCUACUACCUCA | 0.00321 ± 0.0032 |
| GGAGACCUAUGAAUACAUCCUACUAGCUCA | 0.00797 ± 0.0028 |
| GGAGACCUAUGAUAUGUUCCUACUACCUGCA | < 0.0001 |
| GGAGACCUAACUAUACAAGCUACUACCACA | 0.309 ± 0.029 |
| GGAGAGGAUACUAUACAUCCUACUACCUGA | 0.00529 ± 0.0032 |
| GGAGACCAUACUAUACUUGGAUGAUGGAGA [g15:g23:cont:t1A] | < 0.0001 |
| GGAGACCAUACUAUUCAACCUAGUACCUCA | 0.0559 ± 0.011 |
| GGAGAGUAUACUAUACAACCUACUACCUCA | 0.184 ± 0.011 |
| GGAGACCUAUGAUUACAACCUUCUACCUCA | 0.00235 ± 0.0023 |
| GGAGACCUAACUAAACAAGCUACUACCUCA | 0.15 ± 0.02 |
| GGAGACCUAUGUAUAACAACCUACUACCUCA | 0.0151 ± 0.0041 |
| GGAGACCAUAGUAUACAACGUACUACCUCA | 0.0174 ± 0.0033 |
| GGAGACCUAUCUAUACAACCAACUUCCUCA | 0.00361 ± 0.0027 |
| GGAGACCAUACUAUACAUCCUUCUACCUCA | 0.042 ± 0.0097 |
| GGAGACCUAUGUAUUCAACCUACUACGUCA | 0.00786 ± 0.0022 |
| GGAGACCUAUCUAUACAACCUUCUACGUCA | 0.00428 ± 0.003 |
| GGAGACCUAUCUUUACAACCUACUUCCUCA | 0.0374 ± 0.0094 |
| GGAGACCUUUCUUUACAACCUACUACCUCA | 0.07 ± 0.012 |

| Sequence | pre-steady-state target cleavage rate |
| --- | --- |
| GGAGACCUAUGUAAACAACCUACUACCUGA | 0.00535 ± 0.0019 |
| GGAGACCUAACAAUACAACCUAGUACCUCA | 0.00888 ± 0.0052 |
| GGAGACCUAUCUUAACAACCUACUACCUCA | 0.0183 ± 0.0045 |
| GGAGACCUAUGAAUACAACGUACAACCUCA | 0.00489 ± 0.0026 |
| GGAGACCUUACUAUACAACCUACUACUCUCA | 0.242 ± 0.025 |
| GGAGACCUUUACUAUACAACCUACUACCUCA | 0.154 ± 0.012 |
| GGAGACCUAUGUAUACAACCUACUUACCUCA | 0.0503 ± 0.0043 |
| GGAGACCAUACUAUAGUACCUACUACCUCA | 0.149 ± 0.018 |
| GGAGACCUAUCUAUUCAACCUACUACCUCA | 0.108 ± 0.015 |
| GGAGACCUUACUAUAAACCUACUACCUCA | 0.00481 ± 0.0027 |
| GGAGACCUUACUAUAGAACCUACUACCUCA | 0.125 ± 0.015 |
| GGAGUGGAUACUUUACAUCCUACUACCUCA | 0.253 ± 0.012 |
| GGAGACCUUACUAUACAACCUACUUACCUCA | 0.158 ± 0.013 |
| GGAGACCUAUCUAAACAACCUACUACCUGA | 0.0477 ± 0.013 |
| GGAGACCUAUCUAUACAAGCAACUACCUCA | 0.00953 ± 0.0029 |
| GGAGACCUAUGUAAACAACCUACAACCUCA | 0.0135 ± 0.0041 |
| GGAGACCUAUGAUAUCAAGCUACAACCUCA | 0.00699 ± 0.0025 |
| GGAGACCUAUCUUAUCAACCUACUACCUCA | 0.0106 ± 0.0025 |
| GGAGACCUAUCUAUACAACCUACUCACCUCA | 0.0886 ± 0.011 |
| GGAGACCUAUGAUAUGUUCCUUCUACCACA | < 0.0001 |
| GGAGACCUAUGUAAACAAGCUACUACCUCA | 0.0459 ± 0.0073 |
| GGAGACCUAUGAUUACAACCUAAUACCUCA | 0.00387 ± 0.0022 |
| GGAGACCUUACUAUACAAGCUACUUCCUCA | 0.149 ± 0.021 |
| GGAGACCUUACUAUACAACCUACUACAUCA | 0.106 ± 0.013 |
